Source: article PMC5540273 (PLoS ONE, 2017)

Experiments:
Settings in all cases: concentration: 1 μM, replicates: in singlicate; n = 1
CAMK2G = test system: CAMK2G
CAMK4 = test system: CAMK4
CAMKK1 = test system: CAMKK1
CAMKK2 = test system: CAMKK2
CASK = test system: CASK
CDC2L1 = test system: T1, CDC2L1
T1 construct: gene CDK11B

CDC2L2 = test system: CDC2L2
CDC2L5 = test system: T2, CDC2L5
T2 construct: gene CDK13

CDK11 = test system: T3, CDK11
T3 construct: gene CDK19

CDK2 = test system: CDK2
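Further: KINOMEscan kinase panel screen.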

C[C@@H]1CC[C@H](C(=O)NC2CCCCC2)CN1c1cc(-c2ccc3c(N)n[nH]c3c2)nc(N)n1 [GSK2291363]
%Inh (CAMK2G): 38% | %Inh (CAMK4): 0% | %Inh (CAMKK1): 24% | %Inh (CAMKK2): 37% | %Inh (CASK): 18% | %Inh (CDC2L1): 0% | %Inh (CDC2L2): 23% | %Inh (CDC2L5): 0% | %Inh (CDK11): 7% | %Inh (CDK2): 1%

O=C(Nc1n[nH]c2cc(-c3ccccc3F)ccc12)C1CC1 [SB-733371]
%Inh (CAMK2G): 0% | %Inh (CAMK4): 0% | %Inh (CAMKK1): 0% | %Inh (CAMKK2): 0% | %Inh (CASK): 0% | %Inh (CDC2L1): 0% | %Inh (CDC2L2): 0% | %Inh (CDC2L5): 33% | %Inh (CDK11): 0% | %Inh (CDK2): 25%

CCC(=O)c1c(-c2ccccc2)c2cc(Cl)ccc2c(=O)n1Cc1cc(S(C)(=O)=O)n(CC(F)F)n1
%Inh (CAMK2G): 0% | %Inh (CAMK4): 0% | %Inh (CAMKK1): 0% | %Inh (CAMKK2): 6% | %Inh (CASK): 5% | %Inh (CDC2L1): 1% | %Inh (CDC2L2): 2% | %Inh (CDC2L5): 24% | %Inh (CDK11): 0% | %Inh (CDK2): 0%
